Data published in PubChem BioAssay.
Unmarked numbers belong to inactive results. No rule for the calls is given here.

biological target: Pantothenate synthetase (Mycobacterium tuberculosis (strain ATCC 25618 / H37Rv)) (UniProt P9WIL5); assay: Recombinant Mtb pantothenate synthetase (PanC) inhibitors, coupled enzyme, confirmatory (AID 375); details: coupled enzyme assay; at 10 µM, stronger effect = higher value;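 also: 0% = full reaction with vehicle and 100% = no enzyme background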
Sequence (P9WIL5 whole entry, looked up): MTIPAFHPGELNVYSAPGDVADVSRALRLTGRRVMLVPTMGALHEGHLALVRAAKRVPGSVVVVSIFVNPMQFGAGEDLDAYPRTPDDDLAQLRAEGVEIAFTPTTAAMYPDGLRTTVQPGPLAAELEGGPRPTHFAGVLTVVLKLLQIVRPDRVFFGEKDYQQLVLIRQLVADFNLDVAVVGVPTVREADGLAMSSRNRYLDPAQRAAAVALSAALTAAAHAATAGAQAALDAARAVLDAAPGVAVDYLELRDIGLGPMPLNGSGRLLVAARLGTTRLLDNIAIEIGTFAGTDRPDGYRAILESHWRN

Row | Compound | inhibition
1 | CC(C)Cc1nc(N2CCN(C(=O)c3ccco3)CC2)c(C#N)c2c1CCC2 | 5%
2 | N#C/C(=C(/O)CN1CCOCC1)c1nc2ccccc2s1 | 0%
3 | Cc1onc(-c2ccccc2)c1C(=O)N[C@@H]1C(=O)N2[C@@H]1SC(C)(C)[C@@H]2C(=O)O | 0%
4 | Cc1nc2ccccc2c2oc(C(=O)NCCCN3CCCC3=O)cc12 | 7%
5 | O=C(CN1C(=O)CC(c2ccco2)Sc2ccccc21)Nc1ccc2c(c1)OCCO2 (stereo not given) | 3%
6 | OCCN1CCN(CCCN2c3ccccc3Sc3ccc(C(F)(F)F)cc32)CC1 | 2%
7 | CCCCc1cc(=O)oc2c(CN3CCCC3)c(O)c(Cl)cc12 | 7%
8 | O=C(NC1(C(F)(F)F)NC(=O)N(Cc2ccco2)C1=O)c1cccnc1 (stereo not given) | 11%
9 | Cn1c(=O)c2c(nc(SCC(=O)N3CCCc4ccccc43)n2C)n(C)c1=O | 1%
10 | Cc1cccc(C2CC(c3ccc(Cl)cc3)Nc3nc(N)nn32)c1 (stereo not given) | 0%
11 | O=C(c1ccc(CNc2c(N3CCCC3)c(=O)c2=O)cc1)N1CCc2ccccc2C1 | 1%
12 | CN(Cc1ccccc1)C(=O)CNC(=O)Cn1cnc2ccccc2c1=O | 0%
13 | Cc1nc(SCC(=O)N2CCC(C(N)=O)CC2)n[nH]1 | 0%
14 | O=S(=O)(NCC1CCCO1)c1cccc(C(F)(F)F)c1 (stereo not given) | 0%
15 | COc1cccc2c1C(=O)c1c(O)c3c(c(O)c1C2=O)C[C@@](O)(C(C)=O)C[C@@H]3O[C@H]1C[C@H](N)[C@H](O)[C@H](C)O1 | 0%
